From the supplement of paper PMC9262897, “Low-cost anti-mycobacterial drug discovery using engineered E. coli” (Nature Communications, 2022)
Where a name gives a salt, the structure may show the parent alone. ± gives the standard deviation of the averaged measurements.

Experiments:
Test in all cases: growth (OD600 after 10 h); higher = more growth (less inhibition)
[1] = tested on: E. coli TESEC Alr+ wild-type control; settings: compound 0.1 mM; raw OD600 reference: median of DMSO wells 0.241, cell-free background 0.041
Procedure: (§1)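 TESEC Mtb Alr E. coli, or the Alr+ wild-type control, in 384-well plates with Prestwick library compounds at 0.1 mM and 1% DMSO, across arabinose induction levels of 1E3 to 1E7 nM. Growth is read as OD600 after 10 h at 37 °C in triplicate biological replicates.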

E. coli TESEC Mtb Alr [2] = settings: compound 0.1 mM
Procedure: as §1

E. coli TESEC Mtb Asd = settings: compound 0.1 mM
Procedure: (§2)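 TESEC E. coli strains in which the native enzyme is deleted and replaced by arabinose-inducible Mtb Asd, DapB, CysH or TrpD, each grown in its selective medium. Strains were screened against the Prestwick library at 0.1 mM and 1% DMSO in 384-well format at low and high arabinose induction. Growth is read as OD600 after 10 h in triplicate.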

E. coli TESEC Mtb DapB = settings: compound 0.1 mM
Procedure: as §2

[3] = tested on: E. coli TESEC Alr+ wild-type control; settings: compound 0.1 mM; raw OD600 reference: median of DMSO wells 0.49, cell-free background 0.052
Procedure: (§3)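 TESEC Mtb Alr E. coli (ΔaraC ΔtolC ΔentC Δalr ΔdadX, arabinose-inducible Mtb Alr) or the Alr+ wild-type control strain, grown in defined M9-fructose medium without D-alanine in 96-well plates with Prestwick library compounds at 0.1 mM and 1% DMSO. Low Alr induction is 0.1 µM arabinose and high induction is 10 mM arabinose.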

E. coli TESEC Mtb Alr [4] = settings: compound 0.1 mM; remark: listed apart in the source
Procedure: as §3

[5] = arabinose 1000 nM, raw OD600 reference: median of DMSO wells 0.294, cell-free background 0.041
[6] = arabinose 10000 nM, raw OD600 reference: median of DMSO wells 0.264, cell-free background 0.041
[7] = arabinose 100000 nM, raw OD600 reference: median of DMSO wells 0.201, cell-free background 0.041
[8] = arabinose 1000000 nM, raw OD600 reference: median of DMSO wells 0.193, cell-free background 0.041
[9] = arabinose 10000000 nM, raw OD600 reference: median of DMSO wells 0.146, cell-free background 0.041
[10] = arabinose induction (level): High, raw OD600 reference: median of DMSO wells 0.331, cell-free background 0.041
[11] = arabinose induction (level): Low, raw OD600 reference: median of DMSO wells 0.417, cell-free background 0.041
[12] = arabinose induction (level): High, raw OD600 reference: median of DMSO wells […], cell-free background 0.041
[13] = arabinose induction (level): Low, raw OD600 reference: median of DMSO wells 0.227, cell-free background 0.041
[14] = arabinose 100 nM, raw OD600 reference: median of DMSO wells 0.413, cell-free background 0.052
[15] = arabinose 10000000 nM, raw OD600 reference: median of DMSO wells […], cell-free background 0.052

| SMILES | growth [1] | growth (E. coli TESEC Mtb Alr [2]; [5]) | growth (E. coli TESEC Mtb Alr [2]; [6]) | growth (E. coli TESEC Mtb Alr [2]; [7]) | growth (E. coli TESEC Mtb Alr [2]; [8]) | growth (E. coli TESEC Mtb Alr [2]; [9]) | growth (E. coli TESEC Mtb Asd; [10]) | growth (E. coli TESEC Mtb Asd; [11]) | growth (E. coli TESEC Mtb DapB; [12]) | growth (E. coli TESEC Mtb DapB; [13]) | growth [3] | growth (E. coli TESEC Mtb Alr [4]; [14]) | growth (E. coli TESEC Mtb Alr [4]; [15]) |
| --- | --- | --- | --- | --- | --- | --- | --- | --- | --- | --- | --- | --- | --- |
| CC1(C)OC(=O)NC1=O [Dimethadione] | 0.243 ± 0.0066 | 0.295 ± 0.016 | 0.2697 ± 0.0012 | 0.191 ± 0.017 | 0.184 ± 0.0086 | 0.139 ± 0.0053 | 0.292 ± 0.005 | 0.414 ± 0.022 | 0.182 ± 0.0086 | 0.199 ± 0.05 | 0.526 ± 0.075 | 0.406 ± 0.017 | 0.347 ± 0.011 |
| Cn1c(=O)c2[nH]cnc2n(C)c1=O [Aminophylline] | 0.246 ± 0.005 | 0.292 ± 0.012 | 0.262 ± 0.0083 | 0.196 ± 0.0098 | 0.195 ± 0.0022 | 0.134 ± 0.0058 | 0.287 ± 0.065 | 0.457 ± 0.018 | 0.226 ± 0.017 | 0.234 ± 0.023 | 0.513 ± 0.08 | 0.406 ± 0.015 | 0.355 ± 0.019 |
| CC(=O)N(CC(C)C(=O)O)c1c(I)cc(I)c(N)c1I (stereo unspecified) [Iocetamic acid] | 0.213 ± 0.007 | 0.274 ± 0.0081 | 0.289 ± 0.0072 | 0.2 ± 0.01 | 0.265 ± 0.003 | 0.144 ± 0.0039 | 0.36 ± 0.022 | 0.268 ± 0.021 | 0.202 ± 0.018 | 0.202 ± 0.019 | 0.509 ± 0.026 | 0.183 ± 0.11 | 0.397 ± 0.011 |
| Nc1nc(N)nc(-c2cc(Cl)ccc2Cl)n1 [Irsogladine maleate] | 0.238 ± 0.0051 | 0.298 ± 0.013 | 0.2393 ± 0.0018 | 0.207 ± 0.011 | 0.173 ± 0.0041 | 0.143 ± 0.0066 | 0.297 ± 0.072 | 0.406 ± 0.025 | 0.197 ± 0.019 | 0.211 ± 0.017 | 0.589 ± 0.1 | 0.402 ± 0.0076 | 0.357 ± 0.0079 |
| CC(=O)Nc1ccc(CC(=O)O)cc1 [Actarit] | 0.2349 ± 0.00093 | 0.291 ± 0.024 | 0.259 ± 0.0053 | 0.198 ± 0.015 | 0.217 ± 0.0053 | 0.136 ± 0.0042 | 0.291 ± 0.009 | 0.311 ± 0.097 | 0.183 ± 0.017 | 0.203 ± 0.025 | 0.574 ± 0.11 | 0.412 ± 0.011 | 0.342 ± 0.015 |
| Nc1ccc(O)c(C(=O)O)c1 [Mesalamine] | 0.2446 ± 0.0018 | 0.287 ± 0.014 | 0.278 ± 0.0044 | 0.2 ± 0.011 | 0.21 ± 0.0038 | 0.144 ± 0.0074 | 0.339 ± 0.052 | 0.362 ± 0.061 | 0.195 ± 0.024 | 0.213 ± 0.021 | 0.554 ± 0.11 | 0.416 ± 0.0084 | 0.363 ± 0.011 |
| CO/N=C(\C(=O)N[C@@H]1C(=O)N2C(C(=O)O)=C(C[N+]3(C)CCCC3)CS[C@H]12)c1csc(N)n1 [Cefepime hydrochloride] | 0.0426 ± 0.00078 | 0.0381 ± 0.00085 | 0.0472 ± 0.0016 | 0.03857 ± 0.00031 | 0.0612 ± 0.0025 | 0.048 ± 0.00053 | 0.197 ± 0.017 | 0.188 ± 0.012 | 0.182 ± 0.0028 | 0.173 ± 0.011 | 0.0488 ± 0.0038 | 0.0455 ± 0.00017 | 0.0731 ± 0.0077 |
